Only some compounds are listed: those with a hit (about 10% of all), similar ones and a draw of the others.
BAZ2B block – blocks human BAZ2B | AlphaScreen BAZ2B-H3K14Ac peptide displacement | Potency, µM (doses to about 114 µM), without a hit: top-dose activity change, negative = inhibition, hits mostly inhibitors | hit rate 4.4% among 360,000; further: on the % scale 0 is the no-effect control and ±100 the full control effect; nearly all actives have a fitted effect of over 60% in size
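BAZ2B (50 nM) with biotin-H3(5-23)K14Ac peptide (50 nM) in PBS pH 7.4, 0.01% Tween-20, preformed 30 min, then compound 30 min at room temperature; top concentration 110uM. AlphaScreen streptavidin donor/nickel chelate acceptor beads (10 ug/mL final), 20 min dark, signal read.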
G9a inh – blocks human histone lysine methyltransferase G9a | Q96KQ7 | G9a H3K9 monomethylation, AlphaScreen, 2 h | Potency, µM (titrated, usually from 102 µM), for inactives: at the highest dose activity, negative = inhibition, actives largely listed as inhibitors | hit rate 8.8% among 350,000 | AID 504332; further: on the % scale 0 is the no-effect control and ±100 the full control effect; nearly all actives have a fitted effect of over 75% in size
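Methyltransferase reactions run at room temperature for 2 h (20 nM enzyme, 500 nM biotin-H3K9 peptide, 20 uM SAM) after a 15 min compound preincubation; product detected by AlphaScreen beads and anti-H3K9me1 antibody.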
L3MBTL1 block – blocks human L3MBTL1; hit rate 0.66% among 230,000; Potency, µM (series often up to 57.1 µM), for the others: top-dose activity, negative = inhibition, most hits filed as inhibitors; AlphaScreen L3MBTL1–H3K9me1 peptide binding; AID 485360; Q9Y468; further: on the % scale 0 is the no-effect control and ±100 the full control effect; nearly all actives have a fitted effect of over 60% in size
Target sequence (Q9Y468 whole entry, looked up): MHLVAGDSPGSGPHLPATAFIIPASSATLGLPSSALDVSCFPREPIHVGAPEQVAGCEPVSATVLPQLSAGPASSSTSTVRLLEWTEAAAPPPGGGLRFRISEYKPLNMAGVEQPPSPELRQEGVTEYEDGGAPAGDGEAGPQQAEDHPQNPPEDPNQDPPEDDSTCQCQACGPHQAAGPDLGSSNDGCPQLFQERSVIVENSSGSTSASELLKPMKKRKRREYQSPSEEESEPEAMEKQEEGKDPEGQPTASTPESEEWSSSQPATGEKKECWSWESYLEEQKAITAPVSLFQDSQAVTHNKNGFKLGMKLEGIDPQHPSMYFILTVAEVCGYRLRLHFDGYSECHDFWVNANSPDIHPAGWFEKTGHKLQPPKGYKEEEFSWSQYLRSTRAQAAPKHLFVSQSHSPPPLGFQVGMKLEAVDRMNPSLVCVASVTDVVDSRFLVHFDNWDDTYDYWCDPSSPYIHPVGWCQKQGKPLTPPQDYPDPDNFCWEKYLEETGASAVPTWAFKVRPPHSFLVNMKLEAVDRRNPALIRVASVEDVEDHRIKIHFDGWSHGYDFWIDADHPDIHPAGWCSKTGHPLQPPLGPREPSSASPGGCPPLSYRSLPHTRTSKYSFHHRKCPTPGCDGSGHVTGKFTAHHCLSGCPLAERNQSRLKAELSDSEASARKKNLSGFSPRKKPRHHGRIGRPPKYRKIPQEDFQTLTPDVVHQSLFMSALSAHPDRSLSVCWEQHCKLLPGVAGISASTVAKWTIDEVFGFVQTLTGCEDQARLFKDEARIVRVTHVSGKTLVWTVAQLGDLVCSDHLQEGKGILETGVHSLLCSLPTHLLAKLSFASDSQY
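Displacement of a biotinylated histone H3(1-15) peptide monomethylated at Lys9 (75 nM) from L3MBTL1 (50 nM) was measured by AlphaScreen after a 30 min room-temperature compound incubation; cefsulodin titration served as intraplate control.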
HP1b chromo inh – inhibitors of HP1-beta chromodomain binding to methylated histone tails | hit rate 0.56% among 390,000 | AlphaScreen HP1-beta / biotin-H3K9me3 peptide binding | Potency, µM (titrated, usually from 114 µM), inactives show at the highest dose activity change, negative = inhibition, actives largely listed as inhibitors | P83916; further: nearly all actives have a fitted effect of over 70% in size
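Compound inhibition of the preformed complex between 50 nM HP1-beta and 50 nM biotinylated H3K9me3 peptide was read by AlphaScreen. Buffer was PBS pH 7.4 with 0.01% Tween-20. Incubations ran 30 min at room temperature, with 10 ug/mL donor/acceptor beads.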
GLS inhibitor – inhibitors of human glutaminase (GLS) | O94925 | GLS enzymatic activity, qHTS titration | Potency, µM (highest dose often 45.5 µM), inactives show at the highest dose activity change, negative = inhibition, hits mostly inhibitors | hit rate 0.21% among 410,000 | AID 624170; further: on the % scale 0 is the no-effect control and ±100 the full control effect
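Read-out is an Amplex red fluorescence increase coupled through glutamate oxidase and HRP, measured before and after 30 min room-temperature incubation. hKGA is in 45 mM KH2PO4 (pH 8.2) with 0.02% Tween-20; glutamine added as 1mM solution.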
JMJD2A Tudor inh – inhibitors of human JMJD2A Tudor domain; hit rate 4.4% among 390,000; AlphaScreen JMJD2A-Tudor / H3K4me3 peptide binding; AID 504339; Potency, µM (top dose mostly 114 µM), for inactives: top-dose activity change, negative = inhibition, most hits filed as inhibitors; further: on the % scale 0 is the no-effect control and ±100 the full control effect; nearly all actives have a fitted effect of over 50% in size
The depositor's hits bear a star; u = inconclusive; x = no result given; ! = not active in a repeat; [ ] = dose if it differs, or a comment. The call rests on the fitted dose curve; in most records, active means well fitted curve in the direction sought with a large enough effect; inconclusive means small, poorly fitted or top-dose-only effect, or another doubt; inactive means no such curve, though single readings can be large; an effect the other way counts as inactive or inconclusive. Potency means the concentration at half of the fitted maximal effect.

SMILES	BAZ2B block	G9a inh	L3MBTL1 block	HP1b chromo inh	GLS inhibitor	JMJD2A Tudor inh
CCOC(=O)c1ccc(CN(Cc2ccccc2C)S(=O)(=O)c2ccc(C(C)(C)C)cc2)cc1	13%	18%[59 µM]	x	24%	1%	2%
O=C1c2cccc([N+](=O)[O-])c2C(=O)N1CCO	-12%	-37%	x	55%	-2%	6%
CC(C)N(Cc1cn[nH]c1-c1ccc(-c2ccccc2)cc1)Cc1nccn1C	56µM*	u	-9%	u	7%	56µM*
FC(F)(F)c1cccc(N2CCC(N=CN3CCCCCC3)=N2)c1	40µM*	40µM*	x	u	12%	-15%[11.4 µM]
CC[n+]1c(/C=C/C=C/N(C(C)=O)c2ccccc2)sc2cc(OC)ccc21	45µM*	u	-1%	u	3%	56µM*
COc1cc(NS(=O)(=O)c2cc3c(cc2C)n(C)c(=O)c(=O)n3C)cc(OC)c1	-4%	0%[59 µM]	x	21%	3%	-11%
Cc1ccc(Nc2nnc(SCC(=O)NCCN3C(=O)CSC3=O)s2)cc1C	4%	28µM*	-10%	23%	1%	-8%
CC1=NNC(=O)C1CCC(=O)N/N=C/C(Br)=C/c1ccccc1 (stereo unspecified)	5%	50µM*	-2%	29%	21%	-9%
Cc1cccc(N2CCN(C(=S)c3ccc(-c4ccccc4[N+](=O)[O-])o3)CC2)c1	10µM*	11µM*	u	16µM*	2%	8.9µM*
Cc1c(CCC(=O)NCc2ccc(F)cc2)c(=O)oc2cc(O)ccc12	26%	20%[59 µM]	x	74%	43%	-3%
NCC1OC(OC2C(N)CC(N)[C@@H](O)[C@@H]2OC2O[C@H](CO)[C@@H](O[C@@H]3OC(CN)C(O)C(O)C3N)C2O)C(N)C(O)C1O (stereo partly specified)	x	-26%[2.33 µM]	x	x	x	x
Cc1cccc(C(=O)N2CCc3cc(CNC(=O)c4ccnn4C)ccc32)c1	-3%	-1%[59 µM]	x	22%	-5%	-15%
O=C(CN1C(=O)/C(=C\c2cccc(Br)c2)Oc2ccccc21)NCCCN1CCOCC1	-6%	17%[59 µM]	x	58%	20%	45µM*
Cc1cc(C(=O)N/N=C/c2cc(Br)cc([N+](=O)[O-])c2O)c2ccccc2n1	50µM*	u	u	u	17%	u
COc1cc(/C=N/n2c(-c3ccccc3)n[nH]c2=S)ccc1O	-2%	2.2µM*	-12%	4%	-27%	5µM*
CCOC(=O)C1=C(c2ccccc2)N=c2s/c(=C\c3cc(OC)c(OC)c(OC)c3)c(=O)n2C1c1cccs1 (stereo unspecified)	u	u	-13%	18%	4%	-20%
O=C(CSCc1nc2scc(-c3cccs3)c2c(=O)[nH]1)Nc1ccccn1	-13%	x	x	17%	6%	-21%
O=C(OC(C(=O)NC1CCCCC1)c1ccccn1)c1cccs1 (stereo unspecified)	-20%	8%[12.7 µM]	2%	64%	-1%	-2%[57.1 µM]
CSc1ncc(C(=O)Nc2cc(Cl)ccc2C)c(-c2ccccc2)n1	-21%	-5%[59 µM]	x	9%	3%	-9%
COc1cccc(CNC(=O)C2Cc3cc(S(=O)(=O)N4CCCCCC4)ccc3N2C(C)=O)c1 (stereo unspecified)	-1%	25%[59 µM]	x	33%	3%	-4%
O=C(COc1ccccc1Cl)NC(=S)Nc1ccccc1N1CCCC1	20µM*	40µM*	x	5%	35%	u
C=CCn1c(-c2ccncc2)n[nH]c1=S	u	x	-1%	36%	2%	16µM*
CC(=NNC(=S)N1CCN(c2ccccn2)CC1)c1ccccn1	x	x	x	u	6%	56µM*
Cc1[nH]n(-c2ccccc2)c(=O)c1/C=N/N1CCOCC1	-34%	u	-6%	9%	13%	-8%
COc1ccc(/C=N\Nc2ccccc2[N+](=O)[O-])c(C(=O)O)c1OC	u	x	u	1%	14%	0%[11.4 µM]
SMILES	BAZ2B block	G9a inh	L3MBTL1 block	HP1b chromo inh	GLS inhibitor	JMJD2A Tudor inh
NS(=O)(=O)c1ccc(NC(=S)NCC2CCCO2)cc1 (stereo unspecified)	-4%	11µM*	9%	u	-13%	-12%
CCN(CC)c1ccc(-c2sc(Nc3ccccc3)n[n+]2-c2ccc(F)cc2)cc1	28µM*	45µM*	-9%	-13%	11%	56µM*
Cc1nc2sc(C(N)=O)c(N)c2c(-c2ccc(Br)cc2)c1C(=O)Nc1ccc(Cl)cc1	-53%	-20%[59 µM]	x	16%	15%	1%
CCOc1ccc(C2C(C(=O)C3CC3)N3C=C(C#N)C=CC3C2(C#N)C#N)cc1 (stereo unspecified)	-36%	25µM*	-6%	x	x	x
COc1ccc(/C([O-])=C(/C(=S)Nc2ccc(C)c(C)c2)n2c[n+](C)c3ccccc32)cc1OC	-36%	45µM*	-7%	-2%	-14%	-26%
Cc1ccc(CNC(=O)Cn2c(=O)n(-c3ccc(C)c(F)c3)c(=O)c3sc4ccccc4c32)cc1	u	-27%[59 µM]	x	26%	5%	-12%
COc1ccc(CN2CCN(Cc3cccc(Oc4ccccc4)c3)CC2)c(OC)c1OC	20µM*	45µM*	x	25µM*	-7%	4µM*
COc1ccc(CCNC(=O)C(=O)c2cn(CC(=O)N3CCOCC3)c3ccccc23)cc1OC	u	-4%	x	23%	-1%	-3%
Cc1ccc(CNC(=O)CSCc2cccc(F)c2)cc1	x	-22%	x	-6%	u	50µM*
Cc1ccc(CNC(=O)CCc2c(C)c3cc4c(C)coc4cc3oc2=O)cc1	1%	7%[59 µM]	x	86%	-3%	-18%
CCOC(=O)O[C@@H](C)OC(=O)[C@@H]1N2C(=O)[C@@H](NC(=O)[C@@H](N)c3ccccc3)[C@H]2SC1(C)C	x	27%[21.5 µM]	x	x	-1%[20 µM]	x
CC(COc1ccc(/C=C/c2ccccc2)cc1)[N+](C)(C)C (stereo unspecified)	4%	4µM*	-2%	27%	2%	-25%
COc1ccc(-c2cc(=O)c3cc(OC)ccc3[nH]2)cc1	-2%	79µM*	7%	28%	0%	-7%
CCOC(=O)C1CCN(Cc2ccc3ccccc3c2)CC1	u	u	-6%	u	2%	56µM*
CCCc1ccc(C(=O)NNc2ccccc2F)cc1	-14%	56µM*	9%	63%	-1%	-10%
O=C(NCc1ccccc1Cl)c1ccc(NC(=O)c2nsc3ccccc23)cc1	-1%	2%[59 µM]	x	19%[57 µM]	-1%	-10%
Cc1ccc2oc(C(=O)Nc3ccc(S(=O)(=O)N4CCCCC4C)cc3)cc(=O)c2c1 (stereo unspecified)	-12%	-3%[59 µM]	x	31%	0%	-26%
COC(=O)c1ccccc1-n1c(CCC(=O)O)ccc1-c1ccc(F)cc1	-12%	u	x	19%	7%	-14%
COc1ccc(Nc2cccc3ccccc23)cc1	u	23%[2.33 µM]	-12%	u	31%	56µM*
CCOc1cccc2sc(N(CCN(CC)CC)C(=O)c3ccc(S(=O)(=O)N4CCCC4)cc3)nc12	-13%	-10%	x	42%	-1%	-2%
